Measurements taken from PubChem BioAssay AID463173 (ICCB-Longwood Screening Facility, Harvard Medical School, 2010).
Among all 52,000 compounds or so, about 4,300 (8.3%) were called active. The sample as a whole holds a higher share of actives than the screen did. A number with no mark means an inactive call. No stated cut-off is given here; in the data, active means survival mostly below about 52% (no sharp cut-off); inactive means mostly above about 56%.

test system: DeltatarO mutant; experiment: growth inhibition of S. aureus wild type versus tarO mutant, primary screen, teichoic acid synthesis inhibitors, RN4220, OD600 (AID 463173); details: OD600, 18 h, hits give low values, screened at 18.75 µg/mL (by protocol)

SMILES	survival
CC(C)(C)C(=O)CSc1nnc(-c2ccccc2)o1	85%
COc1ccccc1N1CCN(C(=O)c2c(C)oc3ncn(CC(C)C)c(=O)c23)CC1	76%
CC(=O)c1ccc(NS(=O)(=O)c2ccc3[nH]c4c(c3c2)CCCCCC4)cc1	84%
CCc1ccc(C(=O)CC2(O)C(=O)N(CCc3ccccc3)c3ccc(Br)cc32)cc1 (stereo not given)	52%
O=S(=O)(NCCc1nnc2ccc(SCc3cccc(Cl)c3)nn12)c1ccccc1	58%
COCCCNC(=O)CCC(=O)N1Cc2ccccc2Oc2ncccc21	84%
O=C1c2ccccc2C(=O)C1(O)N1CCOCC1	85%
CCC(C)Nc1nc(OC(C(F)(F)F)C(F)(F)F)nc(N(CC)CC)n1 (stereo not given)	80%
Cc1cccc(NC(=O)C2CCN(S(=O)(=O)c3cccc4nsnc34)CC2)c1	84%
Cc1ccc(C(C)C)c(OCC(=O)Nc2cccc(-c3nc4ncccc4o3)c2)c1	2% (active)
COc1ccc2c(c1)CC(C(=O)Nc1ccc(Br)c(C)c1)CO2 (stereo not given)	70%
Cc1ccc(CCNC(=O)CCCn2c(=O)c3cccn3c3ccc(F)cc32)cc1	33% (active)
O=C1CCN(Cc2ccccc2)C(=S)N1	49% (active)
O=S(=O)(c1ccccc1)n1nc(-c2ccc(Cl)cc2)nc1NCc1ccc(F)cc1	53%
CSc1ccc(CNC(=O)c2cc3c(=O)n(Cc4ccco4)ccc3nc2C)cc1	94%
COc1cccc(NC(=O)c2cc3c(=O)n(Cc4cccnc4)ccc3nc2C)c1	101%
Cc1ccc(CNC(=O)CSc2c3c(nc4ccc(Cl)cc24)CCCC3)cc1	76%
COc1ccccc1CC(=O)Nc1ccc2nc(Nc3cccc(Cl)c3)cc(C)c2c1	144%
CC1=C(C(=O)OC2CCCCCC2)C(c2ccc(Cl)cc2Cl)CC(=O)N1 (stereo not given)	81%
CCOCCCNC(=O)C(c1ccccc1)N(Cc1ccc2c(c1)OCO2)C(=O)c1ccc(NC(C)=O)cc1 (stereo not given)	51%
CCOCCn1ccc2c(OCC(=O)Nc3ccc(C(N)=O)cc3)cccc2c1=O	37% (active)
Cc1ccccc1Cn1c(COc2ccc(Cl)cc2)nc2ccccc21	114%
Cc1cccc(OCC(=O)NC(Cc2c[nH]c3ccccc23)C(=O)O)c1C (stereo not given)	48%

SMILES	survival
O=C(/C=C/c1ccccc1)Nc1ccccc1N1CCN(c2ccccc2)CC1	106%
CCN(CC)S(=O)(=O)c1cccc2nsnc12	79%
COc1cccc(NS(=O)(=O)c2ccc3[nH]cc(C(=O)NC4CCCCC4)c(=O)c3c2)c1	35% (active)
COc1ccc(-c2nc3ccccc3s2)cc1NC(=O)COc1cccc(C)c1	16% (active)
CC(C(=O)Nc1cccc(N)c1)n1nnc2ccccc21 (stereo not given)	65%
Cc1nn(-c2ccccc2)c2sc(C(=O)Nc3ccc(Cl)cc3Cl)cc12	71%
CCOC(=O)N1CCC(NC(=O)c2c(C)nn(-c3cccc(C)c3)c2-n2cccc2)CC1	89%
Cc1ccc(CN2c3ccccc3-c3nc(SCC(=O)NCc4ccccc4)ncc3S2(=O)=O)cc1	17% (active)
O=C(Nc1ccccc1)c1ccc(F)cc1	76%
Cn1cnnc1SCC(=O)O	85%
COc1ccccc1NC(=O)c1oc2ccccc2c1NC(=O)C1CCCCC1	43% (active)
C=C(C)Cn1c(SCC(=O)c2ccccc2)nc2sc3c(c2c1=O)CCCC3	69%
Cc1ccc2oc(-c3cccc(NC(=O)c4cccc5c(Cl)cccc45)c3)nc2c1	51% (active)
CCOc1ccc(NC(=O)CCc2c(C)nc3c4c(C)cc(C)nc4nn3c2C)cc1	125%
COc1cc(Br)c(/C=C(\C#N)c2nc3ccccc3[nH]2)cc1OC	110%
N#Cc1nc(-c2ccc(COc3ccccc3)o2)oc1N1CCCCC1	48%
Cc1ccccc1C(=O)NC1CCN(Cc2nnnn2C2CCCC2)CC1	101%
CCOC(=O)CSc1nc2c(sc3ccccc32)c(=O)n1CCO	-5% (active)
O=C(CSc1nc2c(c(=O)[nH]1)CN(Cc1ccc3c(c1)OCO3)CC2)Nc1ccc(F)cc1	75%
Cc1c(C)c2cc3c(c(C)c2oc1=O)OCN(CCc1ccc(F)cc1)C3	41% (active)
CCN(CC)C(=O)Cn1c(=O)n(-c2ccc(OC)cc2OC)c(=O)c2c(C)c(C(=O)N(CC)CC)sc21	89%
O=C(Cn1c(=O)c2cccn2c2ccc(F)cc21)Nc1cccc(F)c1	64%
CSc1ccc(C2c3c(oc4ccc(F)cc4c3=O)C(=O)N2c2ccc(C)cn2)cc1 (stereo not given)	81%

SMILES	survival
CCCN1CCN(CCCNC(=O)c2cc3c(=O)[nH]c4ccccc4c3s2)CC1	79%
Cc1cc2oc(C(=O)N(Cc3ccco3)Cc3ccccc3Cl)c(C)c2cc1C	43% (active)
O=C(Nc1ccccc1C(=O)OCc1cc(=O)n2ccsc2n1)c1ccc(Cl)cc1	76%
Cc1ccc(-c2ccc(CCC(=O)O)n2-c2ccc(C)c(Cl)c2)cc1	42%
O=C(CSc1n[nH]c(-c2ccccc2Cl)n1)NCCc1ccccc1	87%
O=C(Nc1cc(-c2nc3cc(Cl)ccc3o2)ccc1Cl)c1cc([N+](=O)[O-])ccc1N1CCOCC1	50%
Cc1cc(OC(C)C(=O)N(Cc2ccco2)Cc2ccccc2F)cc(C)c1Cl (stereo not given)	81%
COc1ccccc1NC(=O)Cn1c(=O)n(-c2ccc(C)cc2)c(=O)c2ccc(C(=O)NCc3ccco3)cc21	79%
CCc1ccc(S(=O)(=O)N(C(C)=O)c2ccc3oc4c(c3c2)CCCC4)cc1	146%
CC1=C(C(=O)NCc2cccc(Br)c2)C2(CCCCC2)OC1=O	83%
Cc1cc(C)cc(OCCCn2c(-c3ccc(Cl)cc3)nc3ccccc3c2=O)c1	58%
Cc1cccc(C(=O)Oc2c(Sc3ccccc3)c(C)nn2C(C)(C)C)c1	57%
Cc1ccc(Cn2c(SCc3ccc(C(=O)N4CCCCC4)cc3)nc3ccncc32)cc1	7% (active)
COc1ccc(CCNC(=O)c2c[nH]n3c(=O)c(Cc4ccccc4Cl)c(C)nc23)cc1OC	32% (active)
Cc1ccc(-c2cc(C(F)(F)F)n3nc(-c4cccc(Br)c4)cc3n2)cc1	46% (active)
Cc1ccc(-n2nnc(-c3nsc(NC(=O)c4ccccc4C)n3)c2C)cc1Cl	134%
COc1ccc(C(=O)Nc2nc3n(n2)C(c2ccc(F)cc2)C=C(c2ccc(Cl)cc2)N3)cc1 (stereo not given)	54%
CC1=C(C(=O)Nc2ccccc2Cl)C(c2cccs2)n2ncnc2N1 (stereo not given)	101%
Cc1ccc(NC(=O)CN2C(=O)c3ccccc3Sc3ccc(C(=O)N4CCCC4)cc32)cc1	76%
CCc1ccccc1N1CC(c2nc3ccccc3n2CCCOc2ccc(Cl)cc2)CC1=O (stereo not given)	41% (active)
CCOc1ccc(-c2nonc2NC(=O)c2oc3ccc(Br)cc3c2C)cc1	50%
CCOc1ccc(N2CC(NC(=O)c3ccc(Cl)cc3)CC2=O)cc1 (stereo not given)	73%
COc1ccc(CCC(=O)NCCc2csc(-c3cccc(F)c3)n2)cc1	83%

SMILES	survival
CCc1ccc(Nc2nn(-c3ccc(OC(F)(F)F)cc3)nc2C(C)=O)cc1	92%
Cc1ccc(-c2nnc(Nc3ccc(O)cc3)c3ccccc23)cc1S(=O)(=O)NCC1CCCO1 (stereo not given)	93%
CCc1cccc(C)c1NC(=O)Cn1ccn(-c2ccc(F)cc2)c(=O)c1=O	52%
CCOc1ccc(NC(=O)CSc2nnc3scc(-c4ccc(Cl)cc4)n23)cc1	48%
Cc1nc2c3ccccc3nc(NNC(=O)CCC(=O)N3CCN(c4cc(Cl)ccc4C)CC3)n2n1	55% (active)
Cc1ccc(/C=C/c2onc(C)c2S(=O)(=O)N2CCC(C(=O)N3CCC(N(C)C(C)C)CC3)CC2)cc1	67%
CCOc1ccccc1N(CC)C(=O)Cn1ncc2c([nH]c3ccccc32)c1=O	46% (active)
CC(=O)Nc1ccc(NC(=O)c2ccc3c(c2)CCN3S(=O)(=O)c2ccc(Cl)cc2)cc1	113%
CCOCCCNC(=O)c1c(NC(=O)c2nc(SC)ncc2Cl)sc2c1CCCC2	64%
CCNC(=O)c1nn(-c2ccccc2C)nc1CO	106%
COc1cc(Nc2nc(SCc3ccc(Cl)cc3)nc3ccccc23)cc(OC)c1	91%
Cc1ccccc1NCc1cccn1-c1nnc(N2CCOCC2)s1	112%
COc1ccc(OC)c(CNC(=O)c2cc3ccc4cccnc4c3[nH]2)c1	112%
CC1=C(C(=O)Nc2cccc(C(F)(F)F)c2)C(c2ccccn2)n2ncnc2N1 (stereo not given)	102%
Oc1ccc(Br)cc1C1CC(c2ccccc2)=NC(c2ccco2)N1 (stereo not given)	1% (active)
COc1ccc(CCNC(=O)c2ccc3c(c2)N(Cc2ccc(F)cc2)C(=O)CS3)cc1OC	117%
O=C(NCc1noc2ccccc12)N1CCN(c2ccccc2F)CC1	40%
COc1ccc(-c2csc(C)n2)cc1	75%
Cc1cccc(-c2nc3c4ccccc4nc(NCc4ccccc4Cl)n3n2)c1	138%
CCOc1ccccc1NC(=O)CN1C(=O)CC(c2ccc(C)c(C)c2)=Nc2ccccc21	74%
COc1ccc(-c2cn3c(n2)sc2cc(C(=O)NCCc4ccc(OC)cc4OC)ccc23)cc1	65%
